In the library only some 4.9% were active in any assay of this set; here they are far more common.
HSF1 inhib = HSF1 inhibitors in luciferase reporter cells, primary screen, cell-based, NIH3T3, luminescence. activity change, negative = inhibition, % at 7.5 µM (by protocol). AID 2098, 2009. 300,000 tested, 0.77% active. NIH3T3-HGL HSE-luciferase, MG132-induced, luminescence 8 h; active compounds read low;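 active means more than half of replicate wells show activity change below -50%, luminescence cut by over half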;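 further: luciferase reports HSF-1 transcriptional activity via heat shock element; 0% = median of DMSO wells and -100% = zero luminescence signal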
MPTP inh = mitochondrial permeability transition pore inhibitors, primary screen, biochemical, isolated mouse mitochondria, absorbance | Ca2+ swelling absorbance, 30 min | inhibition, % at 10 µM | 360,000 tested, 1.4% active;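 active means inhibition of 50% or more, scaled per plate between neutral and stimulator controls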;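 further: 0% = DMSO wells given calcium and 100% = 1 mM EGTA wells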
HSF1 activator = HSF-1 activators, primary screen, NIH3T3-HGL cells, MG132 stress, luminescence, single point. 300,000 tested, 1.7% active. NIH3T3-HGL HSF-1 luciferase reporter, 8 h; 100% = twice DMSO control signal. activation, % at 9 µM;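 active means mean replicate activation of at least 50% with a set share of replicates each reaching 50%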;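 further: 0% = median of the neutral control wells and 100% = twice that signal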
Platelet DG rel = inhibitors of platelet dense granule secretion, primary screen, cell-based, MLPCN, human platelets; human platelet-rich plasma, SFLLRN dense granule ATP release, luminescence; inhibition, %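 (compounds screened at 7.5 µM in platelet-rich plasma)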; 300,000 tested, 0.22% active;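 active means mean replicate score, as percent of positive control, at or above 50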
HSP90 inh = HSP90 inhibitors, primary screen, cell lysate, luminescence; Heat shock protein HSP 90 (rabbit reticulocyte lysate; luciferase refolding); Rabbit reticulocyte lysate, luciferase refolding luminescence, 3 h; inhibition, % at 5.6 µM; 290,000 tested, 0.91% active;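 active means inhibition above the screen-wide mean plus 3 SD, computed separately per campaign, cut at about 16% in these data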;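 further: 0% = DMSO wells and 100% = 60 µM geldanamycin wells; inhibitors lower the luminescence because luciferase stays unfolded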
dFosB activator = activators of delta FosB homodimer, primary screen, biochemical, fluorescence polarization, TAMRA-CDK5 oligo, single point; activation, % at 25 µM; AID 493131, 2011; 340,000 tested, 0.99% active; purified delta FosB; percent of positive-control signal above neutral wells; Protein FosB (Mus musculus), P13346;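 active means mean activation above about 17%, with every replicate also reaching it, limit read from the data, passing the limit was not always enough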
Target sequence (P13346 whole entry, looked up): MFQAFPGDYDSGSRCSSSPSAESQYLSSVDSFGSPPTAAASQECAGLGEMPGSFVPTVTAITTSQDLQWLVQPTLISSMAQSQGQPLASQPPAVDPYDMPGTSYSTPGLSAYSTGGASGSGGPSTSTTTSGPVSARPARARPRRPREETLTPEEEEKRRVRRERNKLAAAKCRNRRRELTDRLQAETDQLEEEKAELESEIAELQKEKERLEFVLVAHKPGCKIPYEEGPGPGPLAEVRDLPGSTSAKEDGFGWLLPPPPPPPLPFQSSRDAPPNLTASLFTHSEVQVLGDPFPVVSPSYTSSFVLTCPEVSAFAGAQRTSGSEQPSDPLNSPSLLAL
Active calls of the source: *; · = not tested or not shown.

SMILES | HSF1 inhib | MPTP inh | HSF1 activator | Platelet DG rel | HSP90 inh | dFosB activator
Oc1ccc(Cl)c2cccnc12 | · | -4 | · | · | · | 5
CN(CC(=O)Nc1ccc(F)c(F)c1F)C(=O)C1CCCC1 | · | -1 | · | · | · | -1
CCOc1ccc(CNCCCSc2ncccn2)cc1 | -2 | 1 | 2 | 0 | -3 | -3
COc1cc2[nH]c(=S)n(Cc3ccco3)c(=O)c2cc1OC | 77 | -1 | 140* | 0 | 1 | 14
CC(=O)Nc1ccc(S(=O)(=O)Nc2ccccc2C(=O)N2CCCCC2)cc1 | -6 | -1 | -9 | 0 | -2 | -4
Cc1ccc(CN2CC(C(=O)NCCC3=CCCCC3)CC2=O)cc1 (stereo not drawn) | · | 2 | · | · | · | -2
Cc1ccc(OCc2nc(-c3ccccc3)no2)c(C)c1 | 56 | -6 | 109* | -2 | -5 | -8
Cc1ccc2nc(COc3ccc(Cl)cc3)cc(=O)n2c1 | 45 | 0 | 66* | 31 | 1 | 5
Nc1nc(NCCCN2CCOCC2)nc(Nc2cccc(F)c2)c1[N+](=O)[O-] | 1 | -2 | 9 | 6 | 2 | 26*
O=C(COc1ccccc1)NC(=S)Nc1cccc(NC(=O)c2ccccc2Cl)c1 | 10 | 0 | 3 | -4 | -3 | -8
CCOC(=O)C1(C)CCN1C(=O)c1cc(F)ccc1C (stereo not drawn) | · | -2 | · | · | · | ·
CCOC(=O)Cc1cnc(NC(=O)c2ccccc2)s1 | -54* | -2 | -59 | -2 | -1 | 1
O=C(Nc1cc(-c2nc3ncccc3o2)ccc1Cl)c1ccc([N+](=O)[O-])o1 | 78 | 0 | 110* | 5 | 4 | -2
COc1ccc(CCNC(=O)c2cc(S(=O)(=O)N3CCOCC3)cn2C)cc1OC | -2 | -1 | 0 | 51* | -3 | -2
Cc1nc(-c2ccc(C(=O)Nc3ccc(F)cc3)cc2)cs1 | 19 | 2 | 67* | 7 | 3 | 15
COc1ccc(Nc2c3ccccc3nc3ccccc23)cc1 | 6 | 12 | 30 | -4 | -5 | 60*
Cc1cc(Cl)c2oc(C(=O)N3CCN(c4cccc(C)n4)CC3)c(C)c2c1 | 38 | 0 | 73* | 6 | -1 | -14
Fc1ccc(Nc2c(-c3ccco3)nc3ccccn23)cc1 | 32 | -4 | 62* | -2 | -10 | -9
NS(=O)(=O)c1cccc(NC(=O)COC(=O)CSCc2ccccc2)c1 | · | 0 | · | · | · | -5
O=C(Nc1ccc(N2C(=O)C3C4C=CC(C4)C3C2=O)cc1)Nc1nncs1 (stereo not drawn) | -86* | -2 | -89 | -15 | · | 4
CCOc1ccccc1N(CC(=O)NCCSc1ccccc1)S(C)(=O)=O | -5 | -2 | -1 | 1 | -1 | 5
N=C1S/C(=C\c2ccco2)C(=O)N1c1nccs1 | 113 | -2 | 98* | 0 | 2 | -1
CC(=O)CCC(=O)N1CCC(n2nccc2NC(=O)c2ccccc2C)CC1 | -11 | 0 | -24 | -19 | 7 | -10
Cc1ccccc1NC(=O)c1ccc2c(c1)OCCO2 | -65* | 3 | -73 | 4 | 2 | 0
CCc1ccc(/C=C2/Sc3ccccc3N(CC(=O)NCCCN3CCOCC3)C2=O)cc1 | 11 | 1 | 17 | -17 | -2 | -4
SMILES | HSF1 inhib | MPTP inh | HSF1 activator | Platelet DG rel | HSP90 inh | dFosB activator
Cc1ccc(C(=O)/C=C/c2ccccc2[N+](=O)[O-])cc1 | 91 | -1 | 135* | 6 | -2 | -7
COc1ccc(N2CCN(c3ccc(NC(=O)NN)cc3)CC2)cc1 | -67* | -1 | -74 | 2 | -2 | 1
Cc1ccc(C(=O)COC(=O)CN2C(=O)C3C4CCC(C4)C3C2=O)cc1C (stereo not drawn) | -4 | -1 | 30 | -2 | -1 | -8
CCOC(=O)c1cc(NC(=O)c2ccccc2)c(=O)n2c1oc1ccccc12 | 0 | 0 | -4 | 7 | -1 | -8
Cc1ccc2[nH]c3c(N4CCN(Cc5ccc6c(c5)OCO6)CC4)ncnc3c2c1 | · | · | · | · | -1 | ·
c1cc2c(cc1C1=NNC(=NC3CC3)SC1)OCCO2 | -3 | 1 | 7 | 75* | 76* | -11
CCOCCCNC(=O)CN1C(=O)NC(Cc2c[nH]c3ccccc23)C1=O (stereo not drawn) | 7 | 0 | 30 | -5 | 0 | -6
O=C1C(Cl)=C(N2CCN(c3ccccc3[N+](=O)[O-])CC2)C(=O)c2ccccc21 | 87 | 6 | 124* | 1 | -1 | -5
CCN(CC)CCN(C)Cc1nc(C(c2ccccc2)c2ccccc2)no1 | 15 | 0 | 54* | -3 | -1 | -2
Cc1ccc(S(=O)(=O)N2CCN(C(=O)c3c(-c4ccccc4)noc3C)CC2)cc1C | -2 | 1 | 5 | 3 | -1 | -3
CC(=O)N(c1ccc(C)cc1)c1nc(C)cc(C)c1C#N | 3 | 2 | -2 | 2 | 2 | -3
N/C(=N\OC(=O)COc1ccc(Br)cc1Cl)c1ccccn1 | 13 | -2 | 51* | 3 | 14 | -4
CN1CCc2c(sc(/N=C/c3cc(Cl)ccc3O)c2C#N)C1 | -52* | 1 | -60 | 6 | 16 | -4
O=C(O)c1ccccc1-c1ccccc1C(=O)NCc1ccccc1Cl | -8 | 0 | -3 | 0 | -3 | -1
Cc1oc(=O)c(NC(=O)c2cccc(Cl)c2)cc1C(=O)c1ccccc1 | 74 | 6 | 123* | -3 | -3 | -9
COc1ccc(NC(=O)C2CCCN2C(=O)OC(C)(C)C)cc1 (stereo not drawn) | -4 | 0 | -2 | 4 | 0 | 5
O=C(NC(=S)NCCc1ccccc1)c1cccc(Cl)c1 | 12 | 1 | 12 | -9 | -4 | 1
COc1ccc(OC)c(S(=O)(=O)Nc2cc3c(cc2N2CCCC2)n(C)c(=O)c(=O)n3C)c1 | 0 | -3 | 2 | 7 | 0 | -3
O=C(/C=C/c1ccco1)Nc1ccc(C(=O)N2CCOCC2)cc1 | -1 | -1 | -6 | -2 | -4 | -8
Cc1ccc(CNC(=O)c2ccc(N3CCC4(CC3)CC(c3cccc(Br)c3)=NO4)c(NC(=O)c3ccc(Br)cc3)c2)cc1 | · | -2 | · | · | · | 9
Nc1nc2ccccc2n1/N=C/c1ccc([N+](=O)[O-])s1 | 58 | -3 | 99* | 7 | -4 | 5
O=C(NNC(=O)c1ccccc1O)c1cccc(Br)c1 | 0 | 1 | -15 | -2 | 2 | -3
